Values joined by “and” are separate entries in the source; they are usually repeats but may differ in a detail not shown here. Equal entries are not always repeated. ± gives the standard deviation of the averaged measurements.
Key:
Conditions in all cases: concentration: 10 µM; 24 h
[1] = tested on: HCC1569; experiment: cell number relative to DMSO (% of DMSO); higher = more cells (less growth inhibition / toxicity)
Method in brief: (§1)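 Six fields per well were imaged at ×10 after the cells were fixed in 3.7% formaldehyde and stained with a rabbit anti-H1.0 antibody, an AlexaFluor 647 secondary and DAPI. The HCC1569 and TDF cells had been plated at 800 per well in 384-well plates (RPMI, 10% FBS) and treated in triplicate with compounds at 10 µM for 24 h at 37 °C. The values are the median of replicates of H1.0 nuclear intensity or cell number, as percent of the plate control. Smoothing for positional effects was applied to HCC1569 data.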

[2] = tested on: TDF; experiment: as above
Method in brief: as §1

[3] = tested on: TDF; experiment: H1.0 immunofluorescence intensity relative to DMSO (% of DMSO); higher = stronger H1.0 induction, active = 120 or more
Method in brief: as §1

[4] = tested on: HCC1569; experiment: H1.0 immunofluorescence intensity relative to DMSO (% of DMSO); higher = stronger H1.0 induction, active = 140 or more
Method in brief: as §1
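For H1.0 immunofluorescence intensity relative to DMSO in this document: TDF is a line of transformed human dermal fibroblasts of mesenchymal origin.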
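For cell number relative to DMSO in this document: TDF denotes transformed human dermal fibroblasts of mesenchymal origin.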

Structure (SMILES) | cell number [1] | cell number [2] | H1.0 immunofluorescence intensity [3] | H1.0 immunofluorescence intensity [4]
COc1ccccc1Oc1c(NS(=O)(=O)c2ccc(C(C)(C)C)cc2)nc(-c2ncccn2)nc1OCCO [Bosentan] | 99.5 | 98.2 | 98.9 (inactive) | 107 (inactive)
CC(C)CC(NC(=O)C1OC1C(=O)O)C(=O)NCCCCN=C(N)N (stereo not given) | 99.92 ± 0.64 | 96.3 ± 6.9 | 97.7 (inactive) | 97.3 (inactive)
CC1=CC(=O)C2=C(C)CCC3C(C)C(=O)OC3C12 (stereo not given) [Leucomisine] | 99.3 | 111 | 96.5 (inactive) | 95.6 (inactive)
Cc1cc2c(s1)=Nc1ccccc1NC=2N1CCN(C)CC1 [Olanzapine] | 106 | 99.4 | 92.2 (inactive) | 95.6 (inactive)
C=CCN1CCc2cc(O)c(O)cc2C(c2ccccc2)C1 (racemic) | 101 | 108 | 90.9 (inactive) | 101 (inactive)
Cl.Cl.NCCSSCCN [Cystamine dihydrochloride] | 97.5 | 107 | 93.4 (inactive) | 101 (inactive)
Cl.c1ccc(CN2CCC3(CCCc4ccccc43)CC2)cc1 [L-687,384 hydrochloride] | 103 | 96 | 93.7 (inactive) | 103 (inactive)
CCCCCC#CCC#CCC#CCC#CCCCC(=O)O | 104 | 96.2 | 98.2 (inactive) | 101 (inactive)
O=C1CCCC(=O)C1C(=O)c1ccc(C(F)(F)F)cc1[N+](=O)[O-] [2-[2-nitro-4-(trifluoromethyl)benzoyl]-1,3-cyclohexanedione] | 96.1 | 104 | 99.8 (inactive) | 101 (inactive)
O=C(O)C1=CC(=NNc2ccc(S(=O)(=O)Nc3ccccn3)cc2)C=CC1=O [Sulfasalazine] | 106 | 102 | 93 (inactive) | 88.7 (inactive)
CC(C)(ON=C(C(=O)NC1C(=O)N2C(C(=O)[O-])=C(C[n+]3ccccc3)CSC12)c1csc(N)n1)C(=O)O (stereo not given) [Ceftazidime] | 103 | 103 | 90.2 (inactive) | 108 (inactive)
CCCCCCCCCCCCCCCCOCC(COP(=O)([O-])OCC[N+](C)(C)C)OC(=O)NC (stereo not given) | 103 | 95.7 | 95.7 (inactive) | 101 (inactive)
O=c1[nH]nc(Sc2ncc([N+](=O)[O-])s2)n1-c1ccc2c(c1)OCCO2 | 58.3 and 32.2 | 90.9 and 81.2 | 103 (inactive) and 102 (inactive) | 137 (inactive) and 134 (inactive)
CN1CCC(=C2c3ccccc3CC(=O)c3sccc32)CC1.O=C(O)C=CC(=O)O [Ketotifen fumarate] | 101 | 99.6 | 91.6 (inactive) | 98.7 (inactive)
O=C(Nc1ccccc1C(=O)Nc1ccc(CCO)cc1)c1ccc([N+](=O)[O-])cc1 [N-(4-(2-hydroxyethyl)phenyl)-2-(4-nitrobenzamido)benzamide] | 82.4 | 90.9 | 101 (inactive) | 144 (active)
COc1ccc(-c2cc(=S)ss2)cc1 [Anethole-trithione] | 102 | 92.7 | 96.7 (inactive) | 103 (inactive)
COc1ccc(Nc2nc(N)nc(CN3CCCCC3)n2)cc1 | 102 | 90.5 | 96.9 (inactive) | 94.5 (inactive)
COc1ccc2c(c1)c(CC(=O)N1CCOCC1)c(C)n2C(=O)c1ccc(Cl)cc1 [Indomethacin morpholinylamide] | 105 | 100 | 90.6 (inactive) | 85.5 (inactive)
CNCCNS(=O)(=O)c1cccc2cnccc12.Cl.Cl [H-8 dihydrochloride] | 105 | 101 | 91.8 (inactive) | 77.5 (inactive)
Fc1ccc(-c2nc3n(c2-c2ccncc2)CCS3)cc1 | 95.4 | 108 | 92.3 (inactive) | 107 (inactive)

Reference: the supplement of paper PMC7156485
